“And” between values parts separate entries of the source, which are not always exact repeats. Equal entries are not always repeated. ± gives the standard deviation of the averaged measurements.
Tested on: Listeria monocytogenes 10403S
Assay: growth inhibition relative to ceftriaxone-alone control; higher = stronger potentiation of ceftriaxone growth inhibition
Conditions: 10 µM; ceftriaxone 1 ug/ml; 12 h
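Further: End-point A600 read in BHI broth at 37 °C with 2% DMSO, inhibition computed as (1 − OD with compound plus ceftriaxone ÷ OD with ceftriaxone only) × 100.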

Structure (SMILES) | growth inhibition
NS(=O)(=O)c1cccc(N/C=C2\C(=O)Nc3ccccc32)c1 | -6.18 ± 1%
CN(C)c1cc2c(Nc3ccc4c(cnn4Cc4ccccc4)c3)ncnc2cn1 | -7.88 ± 0.099%
CNC(=O)c1ccc(C)c(-n2c(C)cc(OCc3ccc(F)cc3F)c(Br)c2=O)c1 | 35.2 ± 11%
COCC(=O)NC/C=C/c1ccc2ncnc(Nc3ccc(Oc4ccc(C)nc4)c(C)c3)c2c1 | -5.16 ± 23%
N#Cc1ccc(Oc2nccc(-c3c(-c4ccc(F)cc4)ncn3C3CCNCC3)n2)cc1 | -15.2 ± 18%
CCCS(=O)(=O)Nc1ccc(F)c(C(=O)c2c[nH]c3ncc(-c4ccc(Cl)cc4)cc23)c1F [Vemurafenib (PLX4032)] | -29.7 ± 26%
O=C1NCCc2[nH]c(-c3ccncc3)cc21 | 22.8 ± 14%
N#Cc1c(NC(=O)c2ccc(F)cc2)sc2c1CCCC2 | 1.2 ± 5.5%
COc1ccc(-c2ccncc2)cc1C(N)=O | -4.48 ± 7.1%
COc1cc2ncn(-c3cc(OCc4ccccc4C(F)(F)F)c(C(C)=O)s3)c2cc1OC | 11.2 ± 1.6%
O=C1NC(=O)C(=Cc2ccc(-c3ccc(F)cc3)o2)S1 (stereo in doubt) | 31.8 ± 28%
O=C1NC(=O)C(N2CCc3ccccc32)=C1c1ccc(Cl)cc1 | 14.5 ± 6%
FC(F)(F)c1ccc(/C=C/c2nc(COc3ccc(CCCCn4ccnn4)cc3)co2)cc1 [Mubritinib (TAK 165)] | 16.1 ± 6.1%
Cc1cccc(-c2[nH]c(C(C)(C)C)nc2-c2ccc3nccnc3c2)n1 | 9.73 ± 13%
COc1cc2c(N3CCN(C(=O)Nc4ccc(OC(C)C)cc4)CC3)ncnc2cc1OCCCN1CCCCC1 [Tandutinib (MLN518)] | 32.3 ± 18%
CN1CCN(CCOc2cc(OC3CCOCC3)c3c(Nc4c(Cl)ccc5c4OCO5)ncnc3c2)CC1 [Saracatinib (AZD0530)] | -2.45 ± 20%
CCc1cnn2c(NCc3ccc[n+]([O-])c3)cc(N3CCCC[C@H]3CCO)nc12 | -2.28 ± 10%
C#Cc1cccc(Nc2ncnc3ccc(OCCCCNCCS(C)(=O)=O)cc23)c1 | -12 ± 5.6%
NC(=O)c1ccc(-c2nc(-c3ccccn3)c(-c3ccc4c(c3)OCO4)[nH]2)cc1 | -0.443% and 16.4%
NS(=O)(=O)c1ccc(-c2ccc3c(NC(=O)C4CC4)n[nH]c3c2)cc1 | -10.8 ± 16%
Fc1cc(-c2cccc3ncc(-c4cnn(C5CCNCC5)c4)nc23)cc(F)c1CN1CCOCC1 | 82.1 ± 22%
FC(F)(F)c1cccc(Nc2nccc(-c3cnn4nc(-c5ccccc5)ccc34)n2)c1 | -7.85 ± 2.6%
CCOc1nccc2c1nc(-c1nonc1N)n2CC | 13.6 ± 0.53%
